Screening results deposited in PubChem by several laboratories.
TMEM16A inh = blocks the mouse calcium-activated chloride channel TMEM16A; Q8BHY3; AID 588511; normalized B-score (activity score, 25-100; higher = stronger inhibition) at 10 µM; 1.2% of 310,000 active; HEK293 TMEM16A/YFP iodide influx fluorescence, ionomycin;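 active = ratio plate-corrected score three or more library SD toward inhibition, starting fluorescence score within five deviations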;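 also: score derived from kinetic fluorescence span divided by baseline fluorescence per well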
Target sequence (Q8BHY3 whole entry, looked up): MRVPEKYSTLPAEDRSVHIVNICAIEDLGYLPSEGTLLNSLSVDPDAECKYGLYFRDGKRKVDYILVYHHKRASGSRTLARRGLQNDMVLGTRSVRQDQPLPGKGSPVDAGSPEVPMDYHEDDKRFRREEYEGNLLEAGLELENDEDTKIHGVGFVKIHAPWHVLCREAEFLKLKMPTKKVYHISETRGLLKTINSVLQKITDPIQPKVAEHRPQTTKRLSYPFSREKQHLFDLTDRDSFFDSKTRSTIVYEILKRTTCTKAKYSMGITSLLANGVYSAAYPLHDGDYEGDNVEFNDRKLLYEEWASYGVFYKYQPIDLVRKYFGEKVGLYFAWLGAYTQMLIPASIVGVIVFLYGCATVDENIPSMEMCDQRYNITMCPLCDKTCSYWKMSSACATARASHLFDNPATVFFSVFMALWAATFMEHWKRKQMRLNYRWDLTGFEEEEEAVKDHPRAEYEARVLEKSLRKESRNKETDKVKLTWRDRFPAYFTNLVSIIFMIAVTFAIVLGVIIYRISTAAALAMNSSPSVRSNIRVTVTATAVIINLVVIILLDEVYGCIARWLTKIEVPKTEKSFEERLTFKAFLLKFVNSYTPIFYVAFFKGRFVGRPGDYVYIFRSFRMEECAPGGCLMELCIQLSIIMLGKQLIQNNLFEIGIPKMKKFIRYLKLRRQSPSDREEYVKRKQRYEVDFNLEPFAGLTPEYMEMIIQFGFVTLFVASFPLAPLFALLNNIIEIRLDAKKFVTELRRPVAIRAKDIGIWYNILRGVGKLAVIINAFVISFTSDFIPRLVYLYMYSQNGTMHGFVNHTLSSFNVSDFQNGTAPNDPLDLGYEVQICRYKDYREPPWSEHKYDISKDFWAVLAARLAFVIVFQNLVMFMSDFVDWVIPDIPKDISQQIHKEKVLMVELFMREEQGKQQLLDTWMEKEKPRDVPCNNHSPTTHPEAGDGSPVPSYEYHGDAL
MPTP inh = inhibitors of mitochondrial permeability transition pore. inhibition, % at 10 µM. 1.4% of 360,000 active. isolated mouse mitochondria, Ca2+ swelling absorbance, 30 min. AID 602449;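 active = inhibition of 50% or more, scaled per plate between neutral and stimulator controls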
TMEM16A act = activates or potentiates the mouse TMEM16A chloride channel; 0.3% of 340,000 active; HEK293 TMEM16A/YFP-H148Q/I152L, iodide quench fluorescence; hits give low values; Q8BHY3; AID 623877; B-score at 10 µM;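 active = fluorescence-ratio B-score plate-corrected deviation score at least 3 library SD below zero, with starting fluorescence score within 5 deviations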;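 also: channel opened by trigger with iodide after compound preincubation; score built on the fluorescence ratio of max minus min over baseline; more negative score means more quench and so TMEM16A activation or potentiation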
NR3A LBD binder = NR3A (human) ligand-binding domain modulation | NR3A LBD differential scanning fluorimetry, Tm shift; 0% = protein alone, 100% = glycine-bound protein | Tm shift relative to glycine control, % at 25 µM | 2.5% of 340,000 active;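 active = melting temperature shift of at least 10% of the positive control shift, at one fixed dose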
CRFR2-BP antag = CRF-BP/CRF-R2 complex antagonism; inhibition, % at 11.8 µM; HEK293 CRF-R2/CRF-BP, CRF-induced calcium fluorescence; AID 588475; 0.59% of 350,000 active;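 active = inhibition of the ligand-induced calcium signal above about 50% at the single tested concentration, limit read from the data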
CRFBP-R2 agonist = CRF-BP/CRF-R2 complex agonism; HEK293 CRF-R2/CRF-BP, calcium dye fluorescence (FLIPR); percent of saturating CRF peptide response; activation, % at 13.2 µM; 0.46% of 350,000 active; AID 588473;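 active = activation of at least 50%, plus an integration ratio under a set limit after plate pattern correction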
Each line names hits and unclear results; the compound was inactive in the other large screens. In the library only some 5.1% were active in any assay of this set; here they are far more common.

Oc1ccccc1-c1nc(NCc2ccccc2)c2ccccc2n1	NR3A LBD binder 16
Cc1cc(C)c(O)c(-c2cc(C(=O)NCc3ccccc3)[nH]n2)c1	none
COc1ccc(NC(=O)[C@H](C)NC(=O)C2CCN(S(=O)(=O)c3ccc(C)cc3)CC2)cc1OC	none
COc1ccccc1C(C)Nc1ccc(S(=O)(=O)N2CCN(C)CC2)cc1[N+](=O)[O-] (stereo not drawn)	none (no result: TMEM16A inh)
O=C(NC1CCC1)C1CCC(=O)N(Cc2ccccc2F)C1 (stereo not drawn)	none
COc1ccc(NC(=O)CN(C)C(=O)c2cn(-c3ccccc3)nc2-c2ccc(F)cc2)cc1	none (no result: TMEM16A inh)
CC(C)CN1CCC(=O)N([C@H](CO)c2ccccc2)CC1	none (no result: MPTP inh)
COc1cc(NC(=O)COC(=O)/C=C/c2ccc(Cl)cc2Cl)cc(OC)c1	NR3A LBD binder 14.1
CCCCSc1nc(C)cc(SCC(=O)N/N=C/c2cccc(OC)c2O)n1	TMEM16A inh 100
CC1=C(C(=O)OCc2ccccc2)C(/C=C/c2ccccc2)N2C(=O)CCSC2=N1 (stereo not drawn)	CRFR2-BP antag 69
COCC(=O)N[C@@H]1c2ccccc2CC[C@@H]1OCc1ccccc1	none (no result: TMEM16A inh, TMEM16A act)
CN(c1ccccc1)S(=O)(=O)c1ccc(NC(=O)c2ccccc2)cc1	none
O=C(c1cccc(Br)c1)N1CCN(C(=O)N2CCCCC2)CC1	none
CC(C)CCNC(=O)CCCOc1ccccc1	TMEM16A act -4.6
COc1ccc(C(=O)Nc2ccc(NC(=O)c3cnccn3)cn2)cc1	NR3A LBD binder 14
Cc1nn(-c2ccccc2)c(C)c1NC(=O)COC(=O)c1ccc(Cl)c(S(N)(=O)=O)c1	none
CCn1nc(C)c(NC(=O)CCSc2nc(-c3ccco3)cc(C(F)(F)F)n2)c1C	NR3A LBD binder 557
C[C@@H]1CN([C@@H](C)CO)C(=O)c2cc(NC(=O)C3CCCCC3)ccc2O[C@@H](C)CCCCO[C@@H]1CN(C)Cc1ccncc1	none (no result: TMEM16A inh, TMEM16A act, NR3A LBD binder)
Cc1ccc(C(=O)OCC(=O)N2CCNC2=O)c(C)c1	none (no result: TMEM16A inh)
NS(=O)(=O)c1ccc(-c2ccc(/C=C3\SC(=S)N(C4CCS(=O)(=O)C4)C3=O)o2)cc1 (stereo not drawn)	TMEM16A act -4.96
CCOC(=O)[C@H]1[C@H]2COc3ccc(Br)cc3[C@@H]2N2C(=O)c3c(C)cc(C)cc3NC(=O)[C@@]12C	none (no result: TMEM16A inh)
O=C(Cn1nnc(-c2ccccc2NC(=O)c2cccs2)n1)Nc1ccccc1	NR3A LBD binder 22
CCOc1ccccc1NC(=O)C(NCCN(C)C)c1ccccc1 (stereo not drawn)	none
Cc1cccc(CNC(=O)C2CCC(=O)N(CC3CCCCC3)C2)c1 (stereo not drawn)	none (no result: TMEM16A inh, TMEM16A act, NR3A LBD binder)
COc1ccccc1CN1C[C@@H]2C[C@@H](C3=Cc4cccc(OC)c4OC3)N3CCC[C@@]23C1=O	TMEM16A act -4.71
O=C(NC(C(=O)N/N=C/c1c2ccccc2cc2ccccc12)c1n[nH]c(=O)c2ccccc12)c1ccccc1 (stereo not drawn)	none
Cn1c(=O)c2c(ncn2CC(=O)OCC(=O)c2ccc(OC(F)F)cc2OC(F)F)n(C)c1=O	none (no result: TMEM16A inh, TMEM16A act, NR3A LBD binder)
CC(C)(C)C(=O)Oc1cccc(Nc2ncnc3ccccc23)c1	TMEM16A inh 25
COc1ccc(NC(=O)c2ccc(C)cc2)cc1	NR3A LBD binder 42
COCCCC1CCN(C(=O)C2CCC(=O)N(CCc3cccc(F)c3)C2)CC1 (stereo not drawn)	none
Cn1c(=O)c2cc(NC(=O)Cc3cccc4ccccc34)ccc2n1-c1ccccc1	none (no result: TMEM16A inh, TMEM16A act, NR3A LBD binder, CRFR2-BP antag, CRFBP-R2 agonist)
CCN(CC)S(=O)(=O)c1ccc(Cl)c(NC(=O)c2cc(Cl)cc(Cl)c2)c1	CRFR2-BP antag 53
CCCN(CCC)S(=O)(=O)c1ccc(C(=O)OCCN2C(=O)c3cccc4c(N5CCOCC5)ccc(c34)C2=O)cc1	NR3A LBD binder 17.4, CRFBP-R2 agonist 114.4
O=C(NNc1nc(-c2ccccc2)cs1)c1ccccc1	none
O=C(Nc1cccc(/C=C/c2ccccn2)c1)c1ccc(-n2cncn2)c([N+](=O)[O-])c1	TMEM16A inh 25
COc1ccc(C(=O)Nc2ccc(C(=O)NCCc3ccccc3)cc2)cc1	NR3A LBD binder 22
c1ccc2c(Cn3nnc4ccccc43)cccc2c1	NR3A LBD binder 11.0
CCOC(=O)C1Cc2ccccc2C(=O)O1 (stereo not drawn)	none
CC1=C(C(=O)Nc2cc(C(=O)NCc3ccccc3)ccc2C)SCCO1	none (no result: TMEM16A inh, TMEM16A act, NR3A LBD binder)
Cc1ccc(C(=O)Nc2ccc(C(=O)/C=C/c3cccs3)cc2)cc1	NR3A LBD binder 14.7
N#Cc1cc(-c2ccccc2)cn(Cc2c(Cl)cccc2Cl)c1=O	NR3A LBD binder 11.2
Cc1ccccc1-c1cc2nc(-c3ccc([N+](=O)[O-])cc3)cc(=O)n2[nH]1	CRFR2-BP antag 70.5
Cc1cccc(C)c1NC(=O)CNC(=O)c1ccc2c(c1)NC(=O)CS2	none (no result: TMEM16A inh)
COc1ccc(-c2sc3ccccc3c2C#CCO)cc1	TMEM16A inh 25
O=C(O)C(F)=C1c2ccccc2-c2ccccc21	none
CCC(Oc1ccccc1OC)C(=O)Nc1ccc2c(c1)OCO2 (stereo not drawn)	none
CNc1oc(/C=C/c2cccc(OC)c2)nc1C#N	NR3A LBD binder 23.2
CCOC(=O)c1c(C)[nH]c(C(=O)OCC(=O)Nc2sc(C(=O)N(C)C)c(C)c2C(=O)OCC)c1C	CRFR2-BP antag 87
COC(=O)c1cnc(Nc2nc(C(N)Cc3ccccc3)cs2)nc1C(F)(F)F (stereo not drawn)	none (no result: TMEM16A inh, TMEM16A act, NR3A LBD binder, CRFR2-BP antag, CRFBP-R2 agonist)
C[C@H](CO)N1C[C@H](C)[C@@H](CN(C)C(=O)c2cccnc2)Oc2ncc(Br)cc2C1=O	none (no result: TMEM16A inh, TMEM16A act, NR3A LBD binder)
Cc1ccc2nc(NC(=O)c3ccc(NS(=O)(=O)c4cccs4)cc3)sc2c1	NR3A LBD binder 33
COc1ccc(CCNC(=S)NCCc2c[nH]c3ccccc23)cc1	NR3A LBD binder 30.7
CC(C)(C)c1cc(-c2csc(Nc3ccccc3)[n+]2Cc2ccc(C(=O)O)cc2)cc(C(C)(C)C)c1O	TMEM16A inh 100
CC(C)Sc1nsc2nc(=O)c(/C=C3\C=Nc4ccccc43)c(N)n12	NR3A LBD binder 24.8
CN(CC(=O)Nc1cccc(F)c1)C(=O)c1cn(-c2ccccc2)nc1-c1cccs1	NR3A LBD binder 23.0
CCOC(=O)Cc1csc(NC(=O)CSc2nnc(-c3ccncc3)o2)n1	CRFBP-R2 agonist 121.4
O=C1NC(=Nc2ccccc2Cl)S/C1=C\c1cccc([N+](=O)[O-])c1O	TMEM16A inh 25, CRFR2-BP antag 53.0
CCN(CC)C(=O)CN(c1cc2c(cc1OC)oc1ccccc12)S(=O)(=O)c1ccccc1	TMEM16A inh 100
OCC[n+]1ccc(/C=C/c2c[nH]c3ccccc23)cc1	CRFBP-R2 agonist 119
FC(F)(F)c1cccc(-c2nc(-c3ccncc3)no2)c1	none
COCc1ccc(CN2CCC(n3nccc3NC(=O)CCCc3ccccc3)CC2)o1	none
COc1ccc(C(=O)Nc2cccc(NC(C)=O)c2)cc1	none (no result: TMEM16A inh, TMEM16A act, NR3A LBD binder, CRFR2-BP antag, CRFBP-R2 agonist)
COc1ccc(NC(=O)Nc2ccc3nonc3c2)cc1	NR3A LBD binder 18.7
CCCCN(C(=O)c1ccc(S(=O)(=O)N(CC)CC)cc1)c1c(N)n(CCC)c(=O)[nH]c1=O	none
CSc1cc(-c2ccncc2)nc(-c2ccc(Cl)cc2)c1	none
Cc1onc(-c2ccccc2Cl)c1C(=O)Nc1nnc(-c2cccc([N+](=O)[O-])c2)s1	TMEM16A inh 100
Oc1ccc(C=NNC(=S)Nc2ccc(F)cc2)c(O)c1	NR3A LBD binder 27.2 (no result: TMEM16A inh)
O=C(NC1CCCCC1)C(c1ccccc1F)n1c(=O)c(-c2cc3ccccc3[nH]2)nc2ccccc21 (stereo not drawn)	none (no result: TMEM16A inh, TMEM16A act, NR3A LBD binder, CRFR2-BP antag, CRFBP-R2 agonist)
CC(C)(CCC(=S)N1CCOCC1)c1ccccc1	NR3A LBD binder 11 (no result: TMEM16A inh)
